In test [1] the test system is RAW-Dual. The test can be described thus: NF-kB SEAP reporter activity, fold change vs agonist alone; cytotoxicity flag (confluency mask): not cytotoxic; higher = enhanced NF-kB activity. The procedure, abridged:
(§1)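 Library stock was pin-tooled at 50 nL into 384-well plates of RAW-Dual macrophages (50,000 cells/well, DMEM), followed 1 h later by a PRR agonist, and the cells were kept at 37 °C, 5% CO2. Supernatant collected after 20 hours was read for IRF by QuantiLuc luminescence and for NF-κB by QuantiBlue absorbance at 620 nm. Reporter activity is fold change over agonist-alone wells, and a well counted as cytotoxic when its IncuCyte confluency was below 70% of agonist controls in both mask sets.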

Test [2] relates to RAW-Dual. The test can be described thus: NF-kB SEAP reporter activity, fold change vs agonist alone; higher = enhanced NF-kB activity. The method in brief:
as §1

The subject of test [3] is RAW-Dual. Description: NF-kB SEAP reporter activity, fold change vs agonist alone; cytotoxicity flag (confluency mask): cytotoxic (confluency <70% of control); higher = enhanced NF-kB activity. The method in brief:
as §1

Where [4] appears, read: agonist: ODN 1826 (TLR9) 0.5 ug/mL.
[5] abbreviates: agonist: Pam2CSK4 (TLR2/6) 0.1 ug/mL.
[6] abbreviates: agonist: Pam3CSK4 (TLR2/1) 0.1 ug/mL.
Setting [7] is: library stock concentration (final ~1000-fold dilution): 10 mM, cytotoxicity flag (confluency mask): not cytotoxic, agonist: MPLA (TLR4) […].
[8] abbreviates: library stock concentration (final ~1000-fold dilution): 10 mM, cytotoxicity flag (confluency mask): not cytotoxic, agonist: Imiquimod (TLR7) […].
[9] abbreviates: library stock concentration (final ~1000-fold dilution): 2 mM, cytotoxicity flag (confluency mask): not cytotoxic, agonist: Imiquimod (TLR7) […].
The mark [10] stands for this setting: library stock concentration (final ~1000-fold dilution): 2 mM, cytotoxicity flag (confluency mask): not cytotoxic, agonist: MPLA (TLR4) […].

These results are taken from the supplement of paper PMC10037445.

Over roughly 2,900 compounds, “NF-kB SEAP reporter activity, fold change vs agonist alone” has its median near 0.99; the highest 2% begin near 2.6. Many of the other results were omitted from the sample, so the highest values are more common in it than they were.

As to `NS(=O)(=O)c1ccccc1` (library stock concentration (final ~1000-fold dilution): 10 mM), the “NF-kB SEAP reporter activity” value in test [1] (agonist: LPS (TLR4) 0.1 ug/mL) came to 1.04; in test [1] (setting [4]), 0.987; in test [1] (setting [5]) it was 1.07; in test [1] (setting [6]), 0.771.

Take `NS(=O)(=O)c1ccccc1`: the “NF-kB SEAP reporter activity” value in test [2] (setting [7]) was determined as 1.11.

As to `C=CC1CN2CCC1CC2C(O)c1ccnc2ccc(OC)cc12.C=CC1CN2CCC1CC2C(O)c1ccnc2ccc(OC)cc12.O.O.O=S(=O)(O)O` (configuration not stated) (library stock concentration (final ~1000-fold dilution): 10 mM), the “NF-kB SEAP reporter activity” value was determined as 1.16 in test [1] (agonist: LPS (TLR4) 0.1 ug/mL), 0.531 in test [1] (setting [4]), 1.35 in test [1] (setting [5]) and 1.05 in test [1] (setting [6]).

For `C=CC1CN2CCC1CC2C(O)c1ccnc2ccc(OC)cc12.C=CC1CN2CCC1CC2C(O)c1ccnc2ccc(OC)cc12.O.O.O=S(=O)(O)O` (configuration not stated), the “NF-kB SEAP reporter activity” value in test [2] (setting [8]) amounted to 1.06; in test [2] (setting [7]), 0.931.

As for `CN(C)Cc1ccc(S(=O)(=O)n2ccc(/C=C/C(=O)NO)c2)cc1` (library stock concentration (final ~1000-fold dilution): 10 mM), the “NF-kB SEAP reporter activity” value in test [1] (agonist: LPS (TLR4) 0.1 ug/mL) is 4.18; in test [1] (setting [4]) it was 0.95; in test [1] (setting [5]), 1.03; in test [1] (setting [6]), 0.94.

With `CN(C)Cc1ccc(S(=O)(=O)n2ccc(/C=C/C(=O)NO)c2)cc1`, the “NF-kB SEAP reporter activity” value in test [2] (setting [8]) amounted to 1.01; in test [2] (setting [7]), 0.905.

Turning to `CC1(Cn2ccnn2)C(C(=O)O)N2C(=O)CC2S1(=O)=O` (configuration not stated) (library stock concentration (final ~1000-fold dilution): 10 mM), the “NF-kB SEAP reporter activity” value stood at 0.971 in test [1] (agonist: LPS (TLR4) 0.1 ug/mL), 1.03 in test [1] (setting [4]), 0.946 in test [1] (setting [5]) and 1.06 in test [1] (setting [6]).

With `CC1(Cn2ccnn2)C(C(=O)O)N2C(=O)CC2S1(=O)=O` (configuration not stated), the “NF-kB SEAP reporter activity” value in test [2] (setting [8]) was found to be 1.06; in test [2] (setting [7]), 0.964.

Take `CC(C)Nc1cc(-c2c[nH]c(C(=O)NC(CO)c3cccc(Cl)c3)c2)c(Cl)cn1` (configuration not stated): the “NF-kB SEAP reporter activity” value in test [2] (setting [8]) worked out at 0.128; in test [2] (setting [7]), 0.246.

In the case of `CC(C)Nc1cc(-c2c[nH]c(C(=O)NC(CO)c3cccc(Cl)c3)c2)c(Cl)cn1` (configuration not stated) (library stock concentration (final ~1000-fold dilution): 10 mM), the “NF-kB SEAP reporter activity” value worked out at 0.201 in test [1] (agonist: LPS (TLR4) 0.1 ug/mL), 0.189 in test [1] (setting [4]), 0.0811 in test [1] (setting [5]) and 0.114 in test [1] (setting [6]).

With `CC#Cc1cncc(-c2ccc3c(c2)C2(N=C(C)C(N)=N2)C2(CCC(OC)CC2)C3)c1` (configuration not stated), the “NF-kB SEAP reporter activity” value was found to be 1.18 in test [2] (setting [8]) and 1.01 in test [2] (setting [7]).

`CC#Cc1cncc(-c2ccc3c(c2)C2(N=C(C)C(N)=N2)C2(CCC(OC)CC2)C3)c1` (configuration not stated) (library stock concentration (final ~1000-fold dilution): 10 mM): the “NF-kB SEAP reporter activity” value in test [1] (agonist: LPS (TLR4) 0.1 ug/mL) was found to be 1.15; in test [1] (setting [4]) it was 0.723; in test [1] (setting [5]), 0.809; in test [1] (setting [6]), 0.972.

Consider `COc1cc(N2CCC(N3CCN(C)CC3)CC2)ccc1Nc1ncc(Cl)c(Nc2ccccc2S(=O)(=O)C(C)C)n1` (library stock concentration (final ~1000-fold dilution): 2 mM), for which the “NF-kB SEAP reporter activity” value is 1.66 in test [1] (agonist: LPS (TLR4) 0.1 ug/mL), 0.603 in test [1] (setting [4]), 0.757 in test [1] (setting [5]) and 1.2 in test [1] (setting [6]).

As to `C=CC(=O)Nc1cccc(Oc2nc(Nc3ccc(N4CCN(C)CC4)cc3OC)ncc2Cl)c1` (library stock concentration (final ~1000-fold dilution): 10 mM), the “NF-kB SEAP reporter activity” value in test [1] (agonist: LPS (TLR4) 0.1 ug/mL) is 0.915; in test [1] (setting [4]), 0.863; in test [1] (setting [5]), 0.802; in test [1] (setting [6]), 0.684.

For the compound `C=CC(=O)Nc1cccc(Oc2nc(Nc3ccc(N4CCN(C)CC4)cc3OC)ncc2Cl)c1`, the results for the “NF-kB SEAP reporter activity” value in test [2] (setting [8]) and in test [2] (setting [7]) were 0.931 and 0.977, respectively.

In the case of `COc1cc(N2CCC(N(C)C)CC2)ccc1Nc1ncc(Cl)c(Nc2ccccc2P(C)(C)=O)n1` (library stock concentration (final ~1000-fold dilution): 10 mM), the “NF-kB SEAP reporter activity” value is 1.87 in test [1] (agonist: LPS (TLR4) 0.1 ug/mL), 1.64 in test [1] (setting [4]), 1.03 in test [1] (setting [5]) and 1.46 in test [1] (setting [6]).

Turning to `COc1cc(N2CCC(N3CCN(C)CC3)CC2)ccc1Nc1ncc(Cl)c(Nc2ccccc2P(C)(C)=O)n1` (library stock concentration (final ~1000-fold dilution): 2 mM), the “NF-kB SEAP reporter activity” value in test [1] (agonist: LPS (TLR4) 0.1 ug/mL) came to 2.66; in test [1] (setting [4]), 1.27; in test [1] (setting [5]), 1.28; in test [1] (setting [6]) it was 1.66.

`COc1cc(N2CCC(N3CCN(C)CC3)CC2)ccc1Nc1ncc(Cl)c(Nc2ccccc2S(=O)(=O)C(C)C)n1`: the entries for the “NF-kB SEAP reporter activity” value in test [2] (setting [9]) and in test [2] (setting [10]) were 1.28 and 0.939, respectively.

As to `Cc1cc(Nc2ncc(Cl)c(Nc3ccccc3S(=O)(=O)C(C)C)n2)c(OC(C)C)cc1C1CCNCC1` (library stock concentration (final ~1000-fold dilution): 10 mM), the “NF-kB SEAP reporter activity” value in test [3] (agonist: LPS (TLR4) 0.1 ug/mL) came to 0.198; in test [3] (setting [4]) it was 0.674; in test [3] (setting [5]) it was 0.845; in test [3] (setting [6]), 0.455.

For `COc1cc(N2CCC(N3CCN(C)CC3)CC2)ccc1Nc1ncnc(Nc2ccccc2S(=O)(=O)C(C)C)n1` (library stock concentration (final ~1000-fold dilution): 10 mM), the “NF-kB SEAP reporter activity” value in test [1] (agonist: LPS (TLR4) 0.1 ug/mL) came out at 5.53; in test [1] (setting [4]) it was 0.961; in test [1] (setting [5]) it was 0.718; in test [1] (setting [6]), 1.04.

As for `COc1cc(N2CCC(N3CCN(C)CC3)CC2)ccc1Nc1ncc(Cl)c(Nc2ccccc2P(C)(C)=O)n1`, the “NF-kB SEAP reporter activity” value is 1.15 in test [2] (setting [9]) and 1.26 in test [2] (setting [10]).

For the compound `Cc1cc(Nc2ncc(Cl)c(Nc3ccccc3S(=O)(=O)C(C)C)n2)c(OC(C)C)cc1C1CCNCC1`, the “NF-kB SEAP reporter activity” value in test [2] (library stock concentration (final ~1000-fold dilution): 10 mM, cytotoxicity flag (confluency mask): cytotoxic (confluency <70% of control), agonist: Imiquimod (TLR7) […]) is 2.07; in test [2] (library stock concentration (final ~1000-fold dilution): 10 mM, cytotoxicity flag (confluency mask): cytotoxic (confluency <70% of control), agonist: MPLA (TLR4) […]), 0.569.

For `COc1cc(N2CCC(N3CCN(C)CC3)CC2)ccc1Nc1ncnc(Nc2ccccc2S(=O)(=O)C(C)C)n1`, the “NF-kB SEAP reporter activity” value in test [2] (setting [8]) amounted to 0.945; in test [2] (setting [7]) it was 1.14.

For `COc1cc(N2CCC(N(C)C)CC2)ccc1Nc1ncc(Cl)c(Nc2ccccc2P(C)(C)=O)n1`, the “NF-kB SEAP reporter activity” value was found to be 1.64 in test [2] (setting [8]) and 2.05 in test [2] (setting [7]).

As for `Cl.Cl.NC1CCC(NC2CC2c2ccccc2)CC1` (configuration not stated), the “NF-kB SEAP reporter activity” value in test [2] (setting [8]) was 1.03; in test [2] (setting [7]) it was 1.37.

With `Cl.Cl.NC1CCC(NC2CC2c2ccccc2)CC1` (configuration not stated) (library stock concentration (final ~1000-fold dilution): 10 mM), the “NF-kB SEAP reporter activity” value in test [1] (agonist: LPS (TLR4) 0.1 ug/mL) amounted to 1.25; in test [1] (setting [4]), 0.222; in test [1] (setting [5]), 0.869; in test [1] (setting [6]), 0.615.
